Screens: PubChem BioAssay, National Center for Advancing Translational Sciences (NCATS)
Only some compounds are listed: those with a hit (about 12% of all), similar ones and a draw of the others.
Pf growth 48h – inhibits P. falciparum growth in the first generation, 48 h | P. falciparum luciferase growth in erythrocytes, 48 h | Potency, µM (highest dose often 28.7 µM), for the others: top-dose activity change, negative = inhibition, usual class: inhibitors | hit rate 5.9% among 310,000; note: % is set by controls: 0 for no effect and ±100 for the full control effect
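Here the parasites carry a stable luciferase gene and grow inside erythrocytes in Albumax-based RPMI medium with compound for one erythrocytic cycle. Activity is scored as loss of luminescent signal.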
SARS PLpro yeast – inhibitors of SARS-CoV papain-like protease in yeast | S. cerevisiae expressing SARS-CoV PLpro, growth rescue | Potency, µM (highest dose often 32.9 µM), for inactives: top-dose activity, positive = growth rescue, actives largely listed as activators | hit rate 0.19% among 330,000 | AID 485353; calls by dose curve; note: 0% is about no effect; nearly all actives have a fitted effect of over 55% in size
Pf growth 96h – P. falciparum growth inhibition at 96 hour, primary screen for plastid delayed-death inhibitors. P. falciparum luciferase reporter growth, 96 h. Potency, µM (titrated, usually from 28.7 µM), inactives show top-dose activity change, negative = inhibition, hits mostly inhibitors. hit rate 6.9% among 320,000; note: % is set by controls: 0 for no effect and ±100 for the full control effect
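Delayed-death screen, second-generation endpoint: infected erythrocytes, 2% hematocrit, 0.05% parasitemia final; 96 hours at 37 C, 5% CO2; luciferase detection reagent; luminescence decrease equals reduced growth.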
AmpC no deterg – AmpC beta-lactamase inhibition without detergent; P00811; AmpC nitrocefin hydrolysis, absorbance 480 nm, 0.0001% Triton; Potency, µM (titrated, usually from 57.1 µM), inactives show at the top dose activity change, negative = inhibition, most hits filed as inhibitors; hit rate 0.52% among 330,000;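 note: plate controls were no compound for no effect and no enzyme for full effect; nearly all actives have a fitted effect of over 20% in size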
Target sequence (P00811 whole entry, looked up): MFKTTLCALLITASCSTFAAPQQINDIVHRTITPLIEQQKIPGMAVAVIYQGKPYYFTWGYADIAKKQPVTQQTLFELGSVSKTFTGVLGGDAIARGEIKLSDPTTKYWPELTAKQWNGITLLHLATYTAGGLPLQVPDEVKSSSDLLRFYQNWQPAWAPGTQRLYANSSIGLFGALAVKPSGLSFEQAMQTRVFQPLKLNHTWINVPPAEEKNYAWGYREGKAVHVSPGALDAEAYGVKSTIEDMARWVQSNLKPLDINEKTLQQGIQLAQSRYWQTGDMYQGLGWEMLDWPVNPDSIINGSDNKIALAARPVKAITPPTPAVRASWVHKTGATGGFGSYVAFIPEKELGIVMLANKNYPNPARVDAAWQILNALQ
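AmpC (5.3 nM in the dispensed reagent) in 20 mM phosphate pH 7.0 with 0.01% (detergent screen) or 0.0001% Triton X-100 was preincubated with compounds for 15 min at room temperature. Nitrocefin was then added from an 800 uM solution, and hydrolysis was followed at 480 nm.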
AmpC inh detg – blocks E. coli AmpC beta-lactamase in detergent assay; P00811; AmpC hydrolysis of nitrocefin, absorbance 480 nm, 0.01% Triton; Potency, µM (doses to about 114 µM), for the others: at the highest dose activity change, negative = inhibition, usual class: inhibitors; hit rate 0.041% among 370,000;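 note: 0% = no-compound wells and -100% = no-enzyme wells; nearly all actives have a fitted effect of over 25% in size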
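20 mM phosphate pH 7.0 + 0.01% (detergent screen) or 0.0001% Triton X-100; 5.3 nM AmpC reagent; cpd preinc 15 min RT; nitrocefin (800 uM stock) to start; A480 q20 s × 4 min; Activity was normalised to no-enzyme and no-compound control wells.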
Sm TGR inh – S. mansoni TGR enzyme inhibition; Q962Y6; purified TGR, DTNB reduction, TNB absorbance 405 nm; Potency, µM (titrated, usually from 114 µM), for inactives: top-dose activity change, negative = inhibition, usual class: inhibitors; hit rate 3% among 360,000; note: % is set by controls: 0 for no effect and ±100 for the full control effect; nearly all actives have a fitted effect of over 60% in size
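TGR 20 nM + NADPH 100 uM (dispensed conc.), cpd preinc 15 min RT; start with NADPH (500 uM addition) then DTNB (15 mM addition). Kinetic TNB absorbance, 405 nm filter. Four-parameter Hill fit across titration.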
* = called active by the depositor. Unless noted, calls come from the whole dose curve; as a rule, active = well fitted curve in the direction sought with a large enough effect; inconclusive = small, poorly fitted or top-dose-only effect, or another doubt; inactive = no such curve, though single readings can be large; an effect the other way counts as inactive or inconclusive. Potency is the fitted concentration of half-maximal effect.

For CSCCC(NC(=O)c1ccccc1Cl)C(=O)N1CCN(C(C)=O)CC1 (centres undefined) the results were Pf growth 48h inconclusive, SARS PLpro yeast 1.4%, Pf growth 96h -20.7%, AmpC no deterg -15.7%, AmpC inh detg inconclusive and Sm TGR inh 1.1%.
`CCOc1cc(C(=O)Nc2cc(C(=O)OC)ccc2C)ccc1OCC(=O)N1CCOCC1` gave Pf growth 48h -16.3%, SARS PLpro yeast 1.4%, Pf growth 96h 17.6%, AmpC no deterg -0.9%, AmpC inh detg 3.7% and Sm TGR inh 3.1%.
Screening O=C(c1ccc(S(=O)(=O)N2CCCCC2)cc1)N1CCCc2ccccc21 returned Pf growth 48h inconclusive, SARS PLpro yeast 3.6%, Pf growth 96h 13.1µM*, AmpC no deterg -5.7%, AmpC inh detg 1.6% and Sm TGR inh 1.6%.
Screening CC(C)NCC(O)Cn1c2c(c3ccccc31)CCc1c-2cnn1-c1ccccc1 (centres undefined) returned Pf growth 48h 2.94µM*, SARS PLpro yeast -2.5%, Pf growth 96h inconclusive, AmpC no deterg 136.9%, AmpC inh detg -13.5% and Sm TGR inh -23.4%.
Screening Cc1cc(NC(=S)Nc2cccnc2)ccc1Br returned Pf growth 48h 11.6%, SARS PLpro yeast -3.7%, Pf growth 96h 8.6%, AmpC no deterg -29.1%, AmpC inh detg 3.7% and Sm TGR inh 17.8µM*.
For Cc1cc(C)c(NC(=O)c2ccc(CN3CCc4ccccc4C3)cc2)c(C)c1 the results were SARS PLpro yeast -5.0%, Pf growth 96h 7.38µM*, AmpC no deterg -15.9%, AmpC inh detg 0.0% and Sm TGR inh -13.8%.
`Cc1ccc(NC(=O)c2sc3ncn(CC(=O)N4CCOCC4)c(=O)c3c2C)c(Br)c1` gave Pf growth 48h 17.8%, SARS PLpro yeast -0.8%, Pf growth 96h 11.7µM*, AmpC no deterg 36.6%, AmpC inh detg 0.2% and Sm TGR inh -10.2%.
`Cc1cc(N(C(=O)c2ccco2)C(C(=O)NC2CCCCC2)c2ccccc2)ccc1-n1cnnn1` (centres undefined) gave Pf growth 48h 9.28µM*, SARS PLpro yeast -2.4%, AmpC no deterg 105.4%, AmpC inh detg -9.9% and Sm TGR inh -5.7%.
Screening CCOC(=O)c1cnn(-c2cccc(Cl)c2)c1C1CCN(C(=O)OC(C)(C)C)CC1 returned AmpC inh detg 6.9% and Sm TGR inh -1.2%.
Screening Cc1ccc(-c2nc(CS(=O)(=O)CC(=O)N3CCOCC3)c(C)o2)cc1 returned Pf growth 48h 10.8%, SARS PLpro yeast -2.6%, Pf growth 96h inconclusive, AmpC no deterg 21.0%, AmpC inh detg 0.2% and Sm TGR inh -34.9%.
Screening CS(=O)(=O)c1nc(S(=O)(=O)c2ccc(Cl)cc2)c(N2CCCCC2)s1 returned Pf growth 48h inconclusive, SARS PLpro yeast -0.9%, Pf growth 96h 6.3%, AmpC no deterg -1.2%, AmpC inh detg 1.8% and Sm TGR inh -18.4%.
For Cc1onc(-c2c(F)cccc2Cl)c1C(=O)OCC(=O)NC(c1ccccc1)c1ccccc1 the results were Pf growth 48h 11.7µM*, SARS PLpro yeast -1.4%, AmpC no deterg -35.1%, AmpC inh detg 2.2% and Sm TGR inh 0.1%.
Screening COc1ccccc1N1CCN(C(=O)CCc2nnc3ccc(N4CCC(C)CC4)nn23)CC1 returned Pf growth 48h 10.4µM*, SARS PLpro yeast 5.0%, Pf growth 96h -19.0%, AmpC no deterg 190.4%, AmpC inh detg 2.9% and Sm TGR inh -20.8%.
Screening O=C1C2C(C(=O)N1/N=C/c1ccc(N3CCCCC3)o1)C1C=CC2C12CC2 (centres undefined) returned Pf growth 48h -2.3%, SARS PLpro yeast 22.1%, Pf growth 96h inconclusive, AmpC no deterg 60.0%, AmpC inh detg 1.9% and Sm TGR inh 3.98µM*.
Screening Cc1ccc(S(=O)(=O)c2nc(S(C)(=O)=O)sc2N(C)C)cc1 returned Pf growth 48h -24.8%, SARS PLpro yeast 2.8%, Pf growth 96h -1.1%, AmpC no deterg -7.5%, AmpC inh detg 6.9% and Sm TGR inh 25.1µM*.
